According to PubChem BioAssay (NCI):
The panel holds about 83,000 compounds, 20% with a hit somewhere; the sample as a whole holds those more often.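 Values shown are percent growth following 48 h exposure of cells in 96-well plates to a single concentration of compound; below 10 was considered active.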 The source made the active and inactive calls.

Key:
Test in all cases: NCI-60 one-dose screen, 48 h (100 = growth as untreated, 0 = no growth, -100 = all killed)
Settings in all cases: 10 µM unless noted
[1] = system: DU-145 prostate
[2] = system: K-562 leukemia
[3] = system: MALME-3M melanoma
[4] = system: MDA-MB-231 breast
[5] = system: RXF 393 renal
[6] = system: SF-268 CNS
[7] = system: SF-295 CNS
[8] = system: SF-539 CNS
[9] = system: UACC-257 melanoma
[10] = system: M14 melanoma

Measured: growth

CCOC(=O)c1ccccc1-c1c2ccc(=[N+](C)C)cc-2oc2cc(N(C)C)ccc12
active: [7] -26.9% | [8] -5.48% | [9] 5.13%
inactive: [1] 25.3% | [2] 10.2% | [3] 28.2% | [4] 11.7% | [5] 18.4% | [6] 20.8% | [10] 13.5%

COc1ccc2c(c1)CCc1[nH]nc(-c3cc(OC)c(OC)c(OC)c3)c1-2
inactive: [3] 69.8% | [4] 19.2% | [5] 22.6% | [6] 17.8% | [9] 38.2%
active: [1] 7.06% | [2] 7.23% | [7] 1.46% | [8] 0.378% | [10] 4.46%

Cc1ccc(C(=O)c2ccc(CC(=O)N=Nc3c(O)[nH]c4ccc(Br)cc34)n2C)cc1
inactive: [1] 97.8% | [2] 83.5% | [3] 111% | [4] 88.4% | [5] 87% | [6] 87.7% | [7] 99.1% | [8] 92.4% | [9] 105% | [10] 91.3%

CN1CCN(C(=O)[C@@]2(C)CC[C@]3(C)CC[C@]4(C)C(=CC[C@@H]5[C@@]6(C)CCC(=O)NC(C)(C)[C@@H]6CC[C@]54C)[C@@H]3C2)CC1
active: [9] -12.9% | [10] 0.579%
inactive: [1] 86.7% | [2] 16% | [3] 19.8% | [4] 61.1% | [5] 35% | [6] 63.1% | [7] 90.5% | [8] 43.9%

CN(C)c1ccc(-c2nc(-c3ccccc3)c(-c3ccccc3)[nH]2)cc1
inactive: [1] 102% | [2] 65.7% | [3] 107% | [4] 95.3% | [5] 104% | [6] 112% | [7] 88.6% | [8] 102% | [9] 110% | [10] 82.7%

N#C/C(=C\c1ccc(-c2cccc(C(F)(F)F)c2)o1)c1ccccc1
inactive: [1] 102% | [2] 87.1% | [3] 96.4% | [4] 74.4% | [5] 101% | [6] 107% | [7] 89.1% | [8] 95.6% | [9] 103% | [10] 84.5%

Nc1nc(N)c(N=Nc2ccccc2)c(-c2ccccc2)n1
inactive: [1] 76.8% | [2] 77.1% | [3] 77.4% | [4] 49.9% | [5] 24.9% | [6] 58% | [7] 54.2% | [8] 47.4% | [9] 90.8% | [10] 84.5%

CC(C)CCN(CCC(C)C)CC(O)c1cc2c(c3ccccc13)CCCC2 (stereo not given)
inactive: [1] 60.8% | [2] 43.5% | [3] 94.3% | [4] 37.7% | [5] 62.1% | [6] 71.9% | [7] 76.5% | [8] 82.1% | [9] 99.4% | [10] 89.3%

O=C(CCCCCCN1CC(=O)N2[C@H](c3ccc(Br)cc3)c3[nH]c4ccccc4c3C[C@@H]2C1=O)NO
inactive: [1] 57.5% | [2] 14.7% | [3] 20.4% | [4] 43.7% | [5] 42.4% | [6] 71.4% | [7] 67.2% | [8] 43.7% | [9] 34.9% | [10] 46.6%

O=C(/C=C/c1ccccc1)c1ccc(Nc2nc(Nc3ccc(F)cc3)nc(Nc3ccc(Cl)cc3)n2)cc1
inactive: [1] 97.7% | [2] 70.9% | [3] 109% | [4] 81.5% | [5] 134% | [6] 88.1% | [7] 69.3% | [8] 97.2% | [9] 110% | [10] 81.2%

O=C(NNC(=O)c1nc2cc(F)ccc2n2cccc12)c1cnccn1
inactive: [1] 44.5% | [2] 18.2% | [3] 37.7% | [4] 37.4% | [5] 66.4% | [6] 34.8% | [7] 21.6% | [8] 29.6% | [9] 53.6% | [10] 23.4%

C/C(Cc1ccc(Cl)cc1)=C(\c1ccc(OCCCN(C)C)cc1)c1ccc(OC(=O)Cc2ccccc2)cc1
inactive: [1] 106% | [2] 91.8% | [3] 111% | [4] 108% | [5] 109% | [6] 97.6% | [7] 100% | [8] 105% | [9] 103% | [10] 109%

O=C1Nc2ccccc2C1(c1c[nH]c2ccccc12)c1c[nH]c2ccccc12
inactive: [1] 29.6% | [2] 42.9% | [3] 81.8% | [4] 49% | [6] 53.2% | [7] 86.3% | [8] 47.1% | [9] 94.6% | [10] 66%
active: [5] -53%

CCOC(=O)C1=C(C)C(Cl)=N/C1=C\c1[nH]c(Cl)c(C)c1C(=O)OCC
inactive: [1] 111% | [2] 91% | [3] 107% | [4] 93% | [5] 115% | [6] 101% | [7] 111% | [8] 100% | [9] 91.4% | [10] 87.1%

CCS/C(Nc1ccccc1)=C(\C#N)C(=O)Nc1ccc(OC)cc1
inactive: [1] 33.8% | [3] 55.6% | [4] 44.5% | [5] 39.5% | [6] 39.1% | [7] 32.6% | [8] 29.1% | [9] 58.4% | [10] 15.2%
active: [2] 7.34%

Cc1ccc(/C=C/C(=O)c2cccc(OCCCOc3cccc(C(=O)/C=C/c4ccc(C)cc4)c3)c2)cc1
inactive: [1] 88.9% | [2] 52.9% | [3] 98.8% | [4] 86.8% | [5] 85.7% | [6] 79.6% | [7] 77.4% | [8] 83.8% | [9] 96.4% | [10] 73.4%

Cc1cccc(-c2nc(Nc3ccc4ncsc4c3)c3ccccc3n2)n1
inactive: [1] 90.6% | [2] 28.5% | [3] 102% | [4] 101% | [5] 78.8% | [6] 98% | [7] 88.7% | [8] 98.1% | [9] 81.4% | [10] 64%

CC/C=C\C[C@H](O)C/C=C1/C(=O)C=C[C@@H]1C/C=C\CCCC(=O)O
inactive: [1] 60.2% | [2] 17.1% | [3] 67.5% | [4] 56.7% | [5] 94.2% | [6] 81.3% | [7] 96% | [8] 59.2% | [9] 55.2% | [10] 57.8%

C=C1C(=O)O[C@H]2[C@H]1CC/C(COC(=O)/C=C/C(=O)OC/C1=C/CC[C@@]3(C)O[C@H]3[C@H]3OC(=O)C(=C)[C@@H]3CC1)=C\CC[C@@]1(C)O[C@@H]21
inactive: [1] 25.4% | [6] 90.3% | [7] 115% | [8] 82.2% | [9] 60.3% | [10] 27.5%
active: [2] 5.18% | [3] -27.3% | [4] -7.25% | [5] -11.3%

COc1ccc(Nc2ncccc2/C=C/C(=O)c2cc(OC)c(OC)c(OC)c2)cc1
inactive: [4] 17.3% | [7] 17%
active: [1] 6.98% | [2] -26.3% | [3] -5.45% | [5] -61% | [6] -33.2% | [8] -51.1% | [9] -89.7% | [10] -53.4%

CNC1=C([N+](=O)[O-])C(c2ccc(OC)cc2)C(C#N)=C(c2cccs2)O1 (stereo not given)
inactive: [1] 113% | [2] 105% | [3] 98.6% | [4] 99.5% | [5] 121% | [6] 101% | [7] 101% | [8] 100% | [9] 106% | [10] 103%

CCOC(=O)c1nn(CC(O)c2ccccc2)c(NC(=O)Nc2cccc(F)c2)c1C (stereo not given)
inactive: [1] 94.4% | [2] 92.4% | [3] 100% | [4] 90% | [5] 107% | [6] 95.4% | [7] 92.2% | [8] 102% | [9] 86.8% | [10] 103%

C=C1C(=O)O[C@H]2[C@H]1CC/C(COC(=O)/C=C\C(=O)NCc1ccc(Cn3c(=O)sn(CCCl)c3=O)cc1)=C\CC[C@@]1(C)O[C@@H]21
inactive: [1] 57.6% | [2] 28.9% | [3] 43.6% | [4] 90% | [5] 56.3% | [6] 89% | [7] 103% | [8] 96.5% | [9] 81.8% | [10] 51.6%

COc1cc(C2C(C(=O)OCc3ccccc3)=C(C)NC(C)=C2C(=O)OCc2ccccc2)cc(OC)c1OC
active: [5] -18.5%
inactive: [1] 53.9% | [2] 20.3% | [3] 18% | [4] 31.9% | [6] 37.6% | [7] 15.4% | [8] 41.3% | [9] 19.5% | [10] 21.9%

O=C1/C(=C\c2cccc3nccnc23)SC(=S)N1CCc1ccc(O)cc1
inactive: [1] 98.1% | [2] 88.5% | [3] 87.3% | [4] 83.8% | [5] 107% | [6] 97% | [7] 101% | [8] 97.7% | [9] 100% | [10] 96.3%

COc1cc(C(=O)c2c(-c3ccccc3)oc3c(OC)cccc23)cc(OC)c1OC
active: [1] 6.56% | [4] -0.456% | [5] -3.42% | [7] 2.79% | [8] -26.1% | [10] 3.87%
inactive: [2] 12.3% | [3] 42.2% | [6] 30.1% | [9] 71.1%
